# Assay results as given in PubChem BioAssay (NCATS).
# Values joined by “and” are separate entries in the source; they are usually repeats but may differ in a detail not shown here. Identical values can stand only once. Results filed as inconclusive are left out. Active and inactive are the calls of the source. Unless noted, the call rests on the fitted dose curve; in most records, active means well fitted curve in the direction sought with a large enough effect; inconclusive means small, poorly fitted or top-dose-only effect, or another doubt; inactive means no such curve, though single readings can be large; an effect the other way counts as inactive or inconclusive.
# Tests used:
# [1] = molecular target: Catechol O-methyltransferase (Homo sapiens) (UniProt P21964); test: Confirmatory Screen for Target Class Profiling of Small Molecule Inhibitors of Methyltransferases (AID 1745852; calls by dose curve; further: potency means the concentration at half of the fitted maximal effect; on activity change, negative = inhibition: on the % scale 0 is the no-effect control and ±100 the full control effect); settings: MTase-Glo luminescence, SAH detection, recombinant enzyme; measured here: COMT max response; stronger effect = lower value
# Chain of Catechol O-methyltransferase (Homo sapiens) (P21964 whole entry, looked up): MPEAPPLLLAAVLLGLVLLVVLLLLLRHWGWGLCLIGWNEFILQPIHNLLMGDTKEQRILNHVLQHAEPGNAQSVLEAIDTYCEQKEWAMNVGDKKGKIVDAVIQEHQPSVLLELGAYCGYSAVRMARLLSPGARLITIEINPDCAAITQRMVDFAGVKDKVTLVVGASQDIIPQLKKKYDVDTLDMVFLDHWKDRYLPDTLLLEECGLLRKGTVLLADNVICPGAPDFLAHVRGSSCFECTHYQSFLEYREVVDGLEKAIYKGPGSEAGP
# [2] = molecular target: Guanidinoacetate N-methyltransferase (Homo sapiens) (UniProt Q14353); test: as above; settings: MTase-Glo luminescence, SAH detection, recombinant enzyme
# [3] = molecular target: Nicotinamide N-methyltransferase (Homo sapiens) (UniProt P40261); test: as above; settings: MTase-Glo luminescence, SAH detection, recombinant enzyme; measured here: NNMT max response; stronger effect = lower value
# Chain of Nicotinamide N-methyltransferase (Homo sapiens) (P40261 whole entry, looked up): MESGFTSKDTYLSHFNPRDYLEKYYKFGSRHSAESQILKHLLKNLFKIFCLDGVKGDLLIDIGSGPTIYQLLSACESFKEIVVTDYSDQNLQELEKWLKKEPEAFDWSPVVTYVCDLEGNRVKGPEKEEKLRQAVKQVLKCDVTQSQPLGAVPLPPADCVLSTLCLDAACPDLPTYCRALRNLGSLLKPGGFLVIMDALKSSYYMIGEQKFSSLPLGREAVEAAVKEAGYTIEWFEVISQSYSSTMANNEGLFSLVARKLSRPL
# [4] = molecular target: Phenylethanolamine N-methyltransferase (Homo sapiens) (UniProt P11086); test: as above; settings: MTase-Glo luminescence, SAH detection, recombinant enzyme; measured here: PNMT max response; stronger effect = lower value
# Chain of Phenylethanolamine N-methyltransferase (Homo sapiens) (P11086 whole entry, looked up): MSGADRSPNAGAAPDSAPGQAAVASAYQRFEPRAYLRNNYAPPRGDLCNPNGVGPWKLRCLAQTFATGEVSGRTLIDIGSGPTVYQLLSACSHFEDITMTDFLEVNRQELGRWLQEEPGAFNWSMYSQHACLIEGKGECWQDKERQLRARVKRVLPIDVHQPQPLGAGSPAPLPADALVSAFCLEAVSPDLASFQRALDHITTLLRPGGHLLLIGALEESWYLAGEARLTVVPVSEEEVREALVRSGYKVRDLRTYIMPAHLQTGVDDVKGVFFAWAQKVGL
# [5] = NCATS anti-infectives library activity on HEK293 viability as a counter-qHTS vs the C. elegans viability qHTS (AID 1745854); settings: HEK293 viability counter-screen; series mostly up to 41.8 µM;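 further: HEK293 cells exposed to compounds for 24 hr before the viability read; on the % scale 0 is the no-effect control and ±100 the full control effect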
# How it was run: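 Compound titrations (final up to 41.7 uM) were incubated with HEK293 cells for 24 hr at 37C under 5% CO2. Viable cells were quantified with CellTiter-Glo after 10 min at ambient temperature.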
# [6] = NCATS anti-infectives library activity on the primary C. elegans qHTS viability assay (AID 1745855; calls by dose curve); settings: C. elegans worm area imaging, day 7; at 41.8 µM (top of the series)
# How it was run: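 Titration-based screen in worms: eggs hatched overnight in M9, L1 larvae fed TOP10 capsules in S medium with compound, incubated 21 °C for 7 days; fluorescent objects gated by size and intensity at days 0, 3 and 7.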
# [7] = Viability counterscreen for antagonist of constitutive androstane receptor (CAR) against the NCATS DSHEA and TCM libraries (AID 1794837); settings: CAR reporter cell line viability counterscreen, qHTS; series mostly up to 40 µM;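 further: compound exposure lasted 24 h before viability reading; 0% is about no effect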
# How it was run: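 HepG2-CYP2B6-hCAR cells, 2,500/well, were exposed 24 hr at 37C to substances together with 48 uM CITCO (final). Viability was read as CellTiter-Fluor fluorescence (Ex/Em 405/540 nm) after 1 hr.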
# [8] = Viability counterscreen for agonist of constitutive androstane receptor (CAR) against the NCATS DSHEA and TCM libraries (AID 1794838); settings: HepG2 cell viability counterscreen, CAR agonist assay, co-treated with 0.75 µM CAR antagonist; series mostly up to 40 µM;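 further: HepG2 cells with CYP2B6 reporter and hCAR plus 0.75 µM PK11195 antagonist; 0% is about no effect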
# How it was run: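 HepG2-CYP2B6-hCAR cells (2,500/well) treated 24 h at 37C with compounds plus 0.75 uM PK11195; viability read by CellTiter-Fluor fluorescence, Ex/Em 405/540 nm.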
# [9] = molecular target: Nuclear receptor subfamily 1 group I member 3 (Homo sapiens) (UniProt Q14994); test: Primary qHTS for agonist of constitutive androstane receptor (CAR) against the NCATS DSHEA and TCM libraries (AID 1794839); settings: CAR agonist reporter cells, qHTS luminescence, CAR antagonist co-added at 0.75 µM; series mostly up to 40 µM;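 further: HepG2 cells expressing human CAR with a CYP2B6 reporter plus PK11195 antagonist; 0% is about no effect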
# Chain of Nuclear receptor subfamily 1 group I member 3 (Homo sapiens) (Q14994 whole entry, looked up): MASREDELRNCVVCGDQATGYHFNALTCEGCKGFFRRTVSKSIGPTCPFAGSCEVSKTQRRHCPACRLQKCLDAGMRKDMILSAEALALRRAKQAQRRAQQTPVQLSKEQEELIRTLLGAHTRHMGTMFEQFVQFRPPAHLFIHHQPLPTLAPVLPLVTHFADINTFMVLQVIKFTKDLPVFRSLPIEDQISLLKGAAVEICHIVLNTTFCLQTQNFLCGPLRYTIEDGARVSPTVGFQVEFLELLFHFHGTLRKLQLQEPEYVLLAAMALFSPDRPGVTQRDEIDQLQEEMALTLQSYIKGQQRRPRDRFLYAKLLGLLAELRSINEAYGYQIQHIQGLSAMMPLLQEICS
# How it was run: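 HepG2-CYP2B6-hCAR cells, 2,500/well, attached 5 h, then dosed with 0.75 µM PK11195 (final) for 24 h at 37 °C. Luciferase luminescence read (ONE-Glo); CellTiter-Fluor viability (Ex/Em 405/540 nm) in same wells; CITCO positive control.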
# [10] = molecular target: Rap guanine nucleotide exchange factor 3 (Homo sapiens) (UniProt O95398); test: Counterscreen qHTS for antagonist of cAMP-regulated guanine nucleotide exchange factor 3 (EPAC1) (AID 1645888); settings: Rap1B-BODIPY-GDP nucleotide exchange, fluorescence; series mostly up to 30.8 µM;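 further: fluorescence loss as bound BODIPY-GDP is released from Rap1B; % of control where 0% means no effect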
# Chain of Rap guanine nucleotide exchange factor 3 (Homo sapiens) (O95398 whole entry, looked up): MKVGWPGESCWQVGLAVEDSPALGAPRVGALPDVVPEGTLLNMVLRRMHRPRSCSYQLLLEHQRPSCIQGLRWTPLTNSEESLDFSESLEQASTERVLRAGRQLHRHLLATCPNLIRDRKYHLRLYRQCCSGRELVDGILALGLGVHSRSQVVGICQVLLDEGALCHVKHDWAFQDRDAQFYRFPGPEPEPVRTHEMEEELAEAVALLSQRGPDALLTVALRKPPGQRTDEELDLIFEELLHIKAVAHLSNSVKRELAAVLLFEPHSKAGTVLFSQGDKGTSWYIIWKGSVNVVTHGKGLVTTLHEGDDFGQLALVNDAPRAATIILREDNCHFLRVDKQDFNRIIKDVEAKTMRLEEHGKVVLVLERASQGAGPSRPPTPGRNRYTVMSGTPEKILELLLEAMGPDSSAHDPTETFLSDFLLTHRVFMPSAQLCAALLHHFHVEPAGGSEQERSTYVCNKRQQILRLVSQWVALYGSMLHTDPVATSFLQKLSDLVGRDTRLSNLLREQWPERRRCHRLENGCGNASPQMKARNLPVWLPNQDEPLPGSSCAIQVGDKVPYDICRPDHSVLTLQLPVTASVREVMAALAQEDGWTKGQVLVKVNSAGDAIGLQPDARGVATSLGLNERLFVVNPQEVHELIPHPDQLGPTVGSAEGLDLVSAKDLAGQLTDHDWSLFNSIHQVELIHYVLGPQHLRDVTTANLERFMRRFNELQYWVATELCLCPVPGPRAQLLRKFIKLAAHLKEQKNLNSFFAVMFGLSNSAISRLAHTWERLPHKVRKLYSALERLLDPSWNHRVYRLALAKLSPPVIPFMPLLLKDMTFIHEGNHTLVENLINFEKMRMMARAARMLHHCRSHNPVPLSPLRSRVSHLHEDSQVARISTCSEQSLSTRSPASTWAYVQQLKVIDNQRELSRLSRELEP
# How it was run: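 Measured: fluorescence of BODIPY-GDP bound to Rap1B, which falls as exchange proceeds. Conditions include 50 uM competing GDP, 5 and 30 min reads, and a later cAMP challenge for antagonist detection.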
smiles,measurement,setting,value
Cc1ccc2nc(N)[nH]c(=O)c2c1Sc1ccncc1,activity,[1],-5.5%
same,"activity change, negative = inhibition",[2]; at 57.3 µM (top of the series),2.89%
same,activity,[3],1.11%
same,activity,[4],1.12%
CCCCc1ncc(/C=C(\Cc2cccs2)C(=O)O)n1Cc1ccc(C(=O)O)cc1,outcome,[5],inactive
same,outcome,[6],inactive
Cc1cc(N)c2ccccc2[n+]1CCCCCCCCCC[n+]1c(C)cc(N)c2ccccc21,activity,[1],2.05%
same,"activity change, negative = inhibition",[2]; at 57.3 µM (top of the series),-0.381%
same,activity,[3],-23.8%
same,activity,[4],3.98%
O=C(O)c1ccccc1O,outcome,[5],inactive
same,outcome,[7],inactive
same,outcome,[8],inactive
same,outcome,[9],inactive
CCCc1c(OCCCCc2nn[nH]n2)ccc(C(C)=O)c1O,outcome,[10],inactive
CCOc1nc2cccc(C(=O)O)c2n1Cc1ccc(-c2ccccc2-c2nn[nH]n2)cc1,outcome,[5],inactive
same,outcome,[6],inactive
COc1ccc(Cl)cc1C(=O)NCCc1ccc(S(=O)(=O)NC(=O)NC2CCCCC2)cc1,activity,[1],-8.62%
same,"activity change, negative = inhibition",[2]; at 57.3 µM (top of the series),-1.47%
same,activity,[3],-22.1%
same,activity,[4],-3.2%
C[C@]12CC[C@@H]3c4ccc(O)cc4CC[C@H]3[C@@H]1CCC2=O,activity,[1],-21.5%
same,"activity change, negative = inhibition",[2]; at 57.3 µM (top of the series),-1.67%
same,activity,[3],-55.7%
same,activity,[4],-0.307%
O=c1cc(CO)occ1O,outcome,[5],inactive
NC(=O)c1ncn([C@@H]2O[C@H](CO)[C@@H](O)[C@H]2O)n1,outcome,[5],inactive
CCCCCCCCCCCCCCCC(=O)NCCO,outcome,[5],inactive
O=C1Nc2ccc(Cl)cc2[C@@](C#CC2CC2)(C(F)(F)F)O1,activity,[1],-1.93%
same,"activity change, negative = inhibition",[2]; at 57.3 µM (top of the series),0%
same,activity,[3],-43%
same,activity,[4],-2.33%
CC(C)(O)c1ccccc1CC[C@@H](SCC1(CC(=O)O)CC1)c1cccc(/C=C/c2ccc3ccc(Cl)cc3n2)c1,activity,[1],-3.13%
same,"activity change, negative = inhibition",[2]; at 57.3 µM (top of the series),-3.41%
same,activity,[3],-24.6%
same,activity,[4],-2.75%
CC1=C(C/C=C(\C)CCC[C@H](C)CCC[C@H](C)CCCC(C)C)C(=O)c2ccccc2C1=O,outcome,[7],inactive
same,outcome,[8],inactive
same,outcome,[9],inactive
NCC(=O)CCC(=O)O,outcome,[5],inactive
CC(CN1c2ccccc2Sc2ccccc21)N(C)C (stereo not given),outcome,[5],inactive
Nc1nc2c(ncn2CCC(CO)CO)c(=O)[nH]1,outcome,[5],inactive
O=C1O[C@H]([C@@H](O)CO)C(O)=C1O,outcome,[7],inactive
same,outcome,[8],inactive
same,outcome,[9],inactive
CN1CCN(C2Cc3ccccc3Sc3ccc(Cl)cc32)CC1 (stereo not given),activity,[1],14.6%
same,"activity change, negative = inhibition",[2]; at 57.3 µM (top of the series),8.35%
same,activity,[3],-22.8%
same,activity,[4],8.62%
Cc1cc(C(C#N)c2ccc(Cl)cc2)c(Cl)cc1NC(=O)c1cc(I)cc(I)c1O (stereo not given),activity,[1],-21.3%
same,Potency,[2],30.4 µM (active)
same,activity,[3],-81.7%
same,activity,[4],-74.7%
CCN(CC)CCCC(C)Nc1c2ccc(Cl)cc2nc2ccc(OC)cc12 (stereo not given),activity,[1],-1.98% and -3.74%
same,"activity change, negative = inhibition",[2]; at 29.8 µM (top of the series),-0.149%
same,"activity change, negative = inhibition",[2]; at 57.3 µM (top of the series),2.96%
same,activity,[3],-11.3% and -15.1%
same,activity,[4],3.56% and -4.16%
O=C(O)c1ccccn1,outcome,[5],inactive
CN(C)CC[C@@H](c1ccc(Cl)cc1)c1ccccn1,activity,[1],-1.71%
same,"activity change, negative = inhibition",[2]; at 57.3 µM (top of the series),2.46%
same,activity,[3],-7.31%
same,activity,[4],-1.72%
NC(N)=NCCC[C@H](N)C(=O)O,activity,[1],6.47%
same,"activity change, negative = inhibition",[2]; at 57.3 µM (top of the series),-1.16%
same,activity,[3],-0.737%
same,activity,[4],6.66%
Cc1ncc(COP(=O)(O)O)c(C=O)c1O,outcome,[5],inactive
COc1ccc2cc1Oc1ccc(cc1)C[C@H]1c3c(cc4c(c3Oc3cc5c(cc3OC)CCN(C)[C@@H]5C2)OCO4)CCN1C,outcome,[5],inactive
CN(C)CCCN1c2ccccc2Sc2ccc(Cl)cc21,outcome,[5],inactive
CC[C@H]1CN2CCc3cc(OC)c(OC)cc3[C@@H]2C[C@@H]1C[C@H]1NCCc2cc(OC)c(OC)cc21,outcome,[6],inactive
CC(C)(C)[C@]1(O)CCN2C[C@H]3c4ccccc4CCc4cccc(c43)[C@@H]2C1,activity,[1],-2.14%
same,"activity change, negative = inhibition",[2]; at 57.3 µM (top of the series),6.2%
same,activity,[3],-19.3%
same,activity,[4],-4.4%
